Data on 15 compounds can be found in PubChem BioAssay (NCI).

Among the test systems are DU-145 prostate; K-562 leukemia; MALME-3M melanoma; MDA-MB-231 breast; RXF 393 renal; SF-268 CNS; SF-539 CNS; UACC-257 melanoma; M14 melanoma; SF-295 CNS.
Holding throughout (assay): NCI-60 one-dose screen, 48 h (100 = growth as untreated, 0 = no growth, -100 = all killed)
What all share (details): 10 µM unless noted

The panel holds about 83,000 compounds, 20% with a hit somewhere; the sample as a whole holds those more often.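 Activity criterion: percent growth below 10, measured after cells in 96-well plates were exposed to a single compound concentration for 48 hours.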 Unmarked numbers belong to inactive results. The source made the active and inactive calls.

With `Nc1nc(N)c2nc3c(nc2n1)CCCCCCCCCC3`, the growth with DU-145 prostate is 53.6%; with K-562 leukemia, 29.1%; with MALME-3M melanoma it was 79.1%; with MDA-MB-231 breast, 84.9%; with RXF 393 renal, 80%; in the experiment with SF-268 CNS, 42.1%. For the same compound, the growth in the experiment on SF-539 CNS was 59.6%; in the experiment with UACC-257 melanoma it was 55.5%; with M14 melanoma, 33.1%.

Turning to `O=C1NC(=Nc2ccc(S(=O)(=O)Nc3nccs3)cc2)S/C1=C\c1coc2ccccc2c1=O`, the growth in the experiment on DU-145 prostate is 121%; with K-562 leukemia, 93.8%; with MALME-3M melanoma, 109%; in the experiment with MDA-MB-231 breast it was 105%; in the experiment on RXF 393 renal, 105%; in the experiment with SF-268 CNS, 123%. The growth in the experiment on SF-539 CNS was 96.2%; with UACC-257 melanoma, 105%; with M14 melanoma, 105%.

In the case of `COc1ccc(-c2cc(/C=C/C(=O)c3ccc(N)cc3)[nH]n2)cc1`, the growth is 11.9% in the experiment on DU-145 prostate; -2.07% (active) in the experiment with K-562 leukemia; 54.3% with MALME-3M melanoma; 35.7% with MDA-MB-231 breast; 20% in the experiment on RXF 393 renal; 17% in the experiment on SF-268 CNS. The growth in the experiment with SF-539 CNS is 1.33% (active); in the experiment on UACC-257 melanoma, 58.9%; in the experiment with M14 melanoma, 23%.

Regarding `CC(C)=CCC/C(C)=C/CC/C(C)=C/CC/C(C)=C/CSC[C@H](NC(=O)CCCCCN1CCN(C)CC1)C(=O)NC1CCCCC1`, the growth with DU-145 prostate was 64.3%; with K-562 leukemia it was -27.2% (active); with MALME-3M melanoma it was 71.2%; in the experiment on MDA-MB-231 breast, -81.3% (active); in the experiment with RXF 393 renal, 75.1%; in the experiment with SF-268 CNS it was 84.8%. Also, the growth with SF-539 CNS was 85.7%; with UACC-257 melanoma, 105%; with M14 melanoma, 35.1%.

On to `Oc1cc(/C=C/c2nc(N3CCOCC3)c3cc(Cl)c(Cl)cc3n2)cc(O)c1O`, for which the growth is 104% in the experiment on DU-145 prostate; 81.5% in the experiment with K-562 leukemia; 107% in the experiment on MALME-3M melanoma; 106% with MDA-MB-231 breast; 98.8% with RXF 393 renal; 108% with SF-268 CNS. In addition, the growth with SF-539 CNS was 94.1%; with UACC-257 melanoma it was 99.8%; with M14 melanoma, 102%.

For `COc1ccc(-c2nc3ccccn3c2-c2nc3ccc(Cl)cc3[nH]2)cc1`, the growth with DU-145 prostate is 107%; with K-562 leukemia, 54.6%; in the experiment with MALME-3M melanoma, 109%; in the experiment with MDA-MB-231 breast, 95.2%; in the experiment on RXF 393 renal, 95.8%; in the experiment with SF-268 CNS it was 112%. Moreover, the growth in the experiment on SF-539 CNS is 98.9%; in the experiment with UACC-257 melanoma, 94.2%; in the experiment with M14 melanoma, 103%.

For `Cc1ccc(-c2nc3ccc(Cl)cc3c(=O)n2N2C(=O)CSC2c2ccccc2Cl)cc1` (centres undefined), the growth with DU-145 prostate was 73.1%; with K-562 leukemia it was 93.4%; with MALME-3M melanoma, 65.8%; with MDA-MB-231 breast it was 59.9%; in the experiment on RXF 393 renal, 98.5%; in the experiment on SF-268 CNS, 60.4%. Moreover, the growth with SF-539 CNS is 78.8%; with M14 melanoma it was 71.4%.

In the case of `O=C1c2ccccc2C(=Cc2ccccc2)c2ccccc21`, the growth in the experiment on DU-145 prostate is -21.3% (active); with K-562 leukemia, 8.16% (active); in the experiment on MALME-3M melanoma it was 41.6%; in the experiment with MDA-MB-231 breast, -20.7% (active); in the experiment with RXF 393 renal, -1.26% (active); with SF-268 CNS, 10.6%. Moreover, the growth was -26.2% (active) in the experiment on SF-539 CNS, 15.7% in the experiment on UACC-257 melanoma and -20.5% (active) in the experiment with M14 melanoma.

Take `COC(c1ccccc1)(c1ccccc1)c1ccccc1`: the growth with DU-145 prostate was 108%; in the experiment with K-562 leukemia it was 109%; with MALME-3M melanoma, 95.4%; with MDA-MB-231 breast, 102%; in the experiment on SF-268 CNS it was 98.5%; in the experiment with SF-295 CNS it was 90.7%. For the same compound, the growth was 102% in the experiment on SF-539 CNS, 122% in the experiment with UACC-257 melanoma and 136% in the experiment on M14 melanoma.

Regarding `Clc1ccc2[nH]cc(-c3nc(-c4c[nH]c5ncccc45)cs3)c2c1`, the growth in the experiment with DU-145 prostate is 42.1%; in the experiment with K-562 leukemia, 13.1%; in the experiment on MDA-MB-231 breast, 37.9%; with RXF 393 renal, 45.5%; with SF-268 CNS, 61.7%; in the experiment on SF-295 CNS it was 19.4%. In addition, the growth in the experiment with SF-539 CNS was 70.5%; with UACC-257 melanoma, 9.88% (active); in the experiment on M14 melanoma it was 20.1%.

Turning to `CC(=O)O[C@H]1CC[C@@]2(C)C(=CC[C@@H]3[C@@H]2CC[C@]2(C)C(=O)N(O)C(=O)C[C@@H]32)C1`, the growth was 86.9% in the experiment with DU-145 prostate; 49.9% with K-562 leukemia; 97.9% in the experiment on MDA-MB-231 breast; 74% with RXF 393 renal; 91.7% in the experiment on SF-268 CNS; 98.9% with SF-295 CNS. The growth in the experiment with SF-539 CNS was 105%; in the experiment with UACC-257 melanoma, 106%; with M14 melanoma, 96.4%.

On to `CCOC(=O)c1ccc2c(c1)[n+](=O)c(C(=O)C1CCCS1)c(C(F)(F)F)n2[O-]` (centres undefined), for which the growth with DU-145 prostate was -96.5% (active); in the experiment on K-562 leukemia it was -52.6% (active); in the experiment on MDA-MB-231 breast, -76.8% (active); with RXF 393 renal, -92.3% (active); in the experiment with SF-268 CNS, -89.6% (active); in the experiment with SF-295 CNS, -88% (active). Moreover, the figures for the growth in the experiment with SF-539 CNS, with UACC-257 melanoma and in the experiment on M14 melanoma were -83.8% (active), -90.4% (active) and -96.6% (active), respectively.

Take `COc1c(N)c2c(c([N+](=O)[O-])c1OC)C(=O)OC2`: the growth was 116% in the experiment on DU-145 prostate; 119% in the experiment on K-562 leukemia; 115% in the experiment with MDA-MB-231 breast; 112% with RXF 393 renal; 106% in the experiment with SF-268 CNS; 107% with SF-295 CNS. In addition, the growth in the experiment with SF-539 CNS was 104%; in the experiment on UACC-257 melanoma, 102%; in the experiment on M14 melanoma it was 109%.

Take `Oc1cccc2oc(=S)[nH]c12`: the growth with DU-145 prostate is 118%; in the experiment on K-562 leukemia, 118%; with MDA-MB-231 breast, 99.1%; with RXF 393 renal, 112%; in the experiment on SF-268 CNS, 111%; with SF-295 CNS, 118%. Also, the growth was 88.8% in the experiment with SF-539 CNS, 114% in the experiment on UACC-257 melanoma and 111% in the experiment with M14 melanoma.

With `C(=C\c1c[nH]c2ccccc12)/c1ccc2ccccc2n1`, the growth in the experiment on DU-145 prostate was 92.7%; in the experiment on K-562 leukemia it was 51.9%; with MDA-MB-231 breast, 56.4%; in the experiment with RXF 393 renal it was 92.1%; in the experiment on SF-268 CNS it was 71.4%; in the experiment with SF-295 CNS, 81.4%. Further, the figures for the growth in the experiment on SF-539 CNS, in the experiment with UACC-257 melanoma and in the experiment with M14 melanoma were 87.9%, 90.2% and 82.2%, respectively.
